Bioassay records from PubChem BioAssay.
Pf growth 48h – inhibits P. falciparum growth in the first generation, 48 h. P. falciparum luciferase growth in erythrocytes, 48 h. 310,000 tested, 5.9% active. Potency, µM (highest dose often 28.7 µM), without a hit: at the highest dose activity change, negative = inhibition, actives largely listed as inhibitors. AID 504832; further: on the % scale 0 is the no-effect control and ±100 the full control effect
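Cell-based growth assay: transgenic P. falciparum expressing firefly luciferase, cultured in red cells within RPMI 1640 containing 0.5% w/v Albumax, 24 mM bicarbonate and gentamycin. A drop in luciferase activity indicates inhibition.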
AMA1-RON2 inh – inhibitors of Plasmodium falciparum AMA1-RON2 interaction; Potency, µM (series often up to 58.2 µM), for the others: top-dose activity change, negative = inhibition, hits mostly inhibitors; AlphaScreen AMA1-biotinylated RON2 peptide binding; 360,000 tested, 0.2% active;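 further: 0% = vehicle wells and -100% = peptide control; nearly all actives have a fitted effect of over 45% in size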
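AMA1 (3D7) with his tag at 25 nM final met compounds first, then biotinylated RON2 peptide at 25 nM; detection used donor plus acceptor beads, 10 µg/mL apiece, read by AlphaScreen after 30 min at room temperature.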
Sm TGR inh – S. mansoni TGR enzyme inhibition; Potency, µM (series often up to 114 µM), for the others: at the highest dose activity change, negative = inhibition, usual class: inhibitors; 360,000 tested, 3% active; Q962Y6; purified TGR, DTNB reduction, TNB absorbance 405 nm; further: on the % scale 0 is the no-effect control and ±100 the full control effect; nearly all actives have a fitted effect of over 60% in size
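TGR 20 nM + NADPH 100 uM (dispensed conc.), cpd preinc 15 min RT; start with NADPH (500 uM addition) then DTNB (15 mM addition). Kinetic TNB absorbance, 405 nm filter. Four-parameter Hill fit across titration.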
NS1 function inh – inhibitors of influenza NS1 protein function. 270,000 tested, 0.4% active. AID 2326. Potency, µM (titrated, usually from 46.1 µM), for the others: at the highest dose activity, positive = more growth; calls by dose curve; further: actives are rising curves; nearly all actives have a fitted effect of over 50% in size
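Growth recovery, yeast-based: influenza A NS1 expressed in S. cerevisiae causes slow growth, and suppressors are detected by OD600. The parent strain without NS1 is used as positive control.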
Pf growth 96h – P. falciparum growth inhibition at 96 hour, primary screen for plastid delayed-death inhibitors | P. falciparum luciferase reporter growth, 96 h | Potency, µM (series often up to 28.7 µM), for the others: at the highest dose activity change, negative = inhibition, actives largely listed as inhibitors | 320,000 tested, 6.9% active | AID 504834; further: on the % scale 0 is the no-effect control and ±100 the full control effect
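Delayed-death screen, second-generation endpoint: infected erythrocytes, 2% hematocrit, 0.05% parasitemia final; 96 hours at 37 C, 5% CO2; luciferase detection reagent; luminescence decrease equals reduced growth.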
Active calls of the source: *; ? = inconclusive; · = no result shown; [ ] = another dose, or the depositor's remark. An excerpt weighted towards active compounds, which were near 11% of everything screened. Unless noted, the call rests on the fitted dose curve; in most records, active means well fitted curve in the direction sought with a large enough effect; inconclusive means small, poorly fitted or top-dose-only effect, or another doubt; inactive means no such curve, though single readings can be large; an effect the other way counts as inactive or inconclusive. Potency means the concentration at half of the fitted maximal effect.

SMILES | Pf growth 48h | AMA1-RON2 inh | Sm TGR inh | NS1 function inh | Pf growth 96h
O=C1NN(c2ccccc2)C(=O)/C1=C\c1ccccc1 | 21% | -7% | ? | 18% | ?
O=C(NCc1cccnc1)c1cc(C2CCCCN2C(=O)c2ccc3c(c2)CCO3)on1 (centres undefined) | · | 3% | · | · | ·
O=C(CS(=O)(=O)Cc1ccccc1)N1CCN(c2ccccc2F)CC1 | 6% | -9% | 0% | -3% | 21%
O=S(=O)(NCCCc1ccccc1)c1ccc(Cl)cc1 | 6% | 62% | -1% | -24% | 9.3µM*
CC(=O)c1ccc(C(=O)NC2CCCN(Cc3ccc(Cl)cc3)C2)s1 (centres undefined) | -15% | -2% | 5% | 11% | ?
Cc1ccccc1S(=O)(=O)NC1OC(=O)C(Cl)=C1Cl (centres undefined) | 40% | -12% | 3.2µM* | -3% | 9%
COC(=O)C1=C(c2ccc(F)cc2OCc2ccccc2)C[C@@H]2CC[C@H]1N2C(=O)NC1CCCCC1 | ? | -2% | 2% | · | 15µM*
Cc1cc(C)nc(N2CCCC(C(=O)Nc3nc4ccc(S(C)(=O)=O)cc4s3)C2)n1 (centres undefined) | 7.4µM* | -7% | 12% | -39% | ·
O=C(c1ccccc1)c1cn(CC(=O)N2CCOCC2)c2ccccc12 | 11% | 7% | 0% | -2% | 6%
CC/C=C\C/C=C\C/C=C\CCCCCCCC(=O)O | ? | 13% | 35µM* | · | ?
COc1cc(C(=O)Nc2cc(C)c(OCC(=O)N3CCOCC3)c(C)c2)cc(OC)c1OC | ? | 3% | 4% | -1% | 13µM*
CC(=O)N1CCN(C(c2ccccc2)c2ccccc2)CC1 | · | · | -19% | -6% | ·
CS(=O)(=O)N1CCN(c2ccc(NC(=O)c3ccc(-c4ccc(Cl)cc4)o3)cc2)CC1 | · | -2% | 3% | -2% | ?
CCc1ccc(-c2nc(CS(=O)CC(=O)O)c(C)o2)cc1 (centres undefined) | 125% | -18% | 0.35µM* | -3% | 101%
COC(=O)c1ccc(C(C2C(=O)CC(C)(C)CC2=O)C2C(=O)CC(C)(C)CC2=O)cc1 | ? | 6% | ? | 13% | ?
O=C(c1ccc([N+](=O)[O-])cc1)N1c2ncnn2C2(CCCCC2)[C@@H]2CCCC[C@@H]21 | · | · | 5% | · | ·
COc1cc(/C=C/C(=O)N2CCN(CC(O)COc3ccccc3)CC2)cc(OC)c1OC (centres undefined) | ? | -4% | -27% | -7% | 4.1µM*
O=C(NCc1ccc(F)cc1)c1noc2c1CCCCC2 | 31% | 4% | 2% | -17% | ?
COc1cccc(CN2C(=O)C(C)Oc3ccccc32)c1 (centres undefined) | ? | -2% | -15% | -2% | ?
CCC(C(=O)n1cccc1C#N)c1ccccc1C (centres undefined) | 24% | 8% | 50µM* | · | 19%
COc1cc2c(cc1OC)CN(C(=O)C1CCCN1S(=O)(=O)c1ccc(F)cc1)CC2 (centres undefined) | -13% | -4% | -1% | -3% | 27%
CCOC(=O)CNC(=O)CSc1nc2cccnc2n1C1CCCCC1 | -14% | 17% | -24% | -8% | 9.3µM*
CCc1cc2c(nc1CC)CCN(CC/C(C)=N/O[C@@H](C)c1cc(-c3c(C)cc(C)cc3C)no1)C2 | ? | · | -15% | -72% | 7.4µM*
Cc1ccnc(N2CCC(C(=O)Nc3ccc4c(c3)CCC4)CC2)n1 | -15% | -7% | 74% | 2% | -2%
O=[N+]([O-])c1c(NCCCO)cc(N2CCN(Cc3ccc4c(c3)OCO4)CC2)c2nonc12 | ? | -9% | -7% | 7% | 33%
CCOC(=O)c1ccccc1NC(=O)c1c2c(nc3ccccc13)C(=O)N(C1CCCCC1)C2 | · | · | 0% | · | ·
COc1cc(CNc2ccc3[nH]c(=O)[nH]c3c2)ccc1OCC(=O)NC(C)(C)C | 5% | -5% | 3% | -8% | ·
COc1ccc(-c2cc3nc(C)c(CCC(=O)N4CCN(c5ccc(F)cc5)CC4)c(C)n3n2)c(OC)c1 | · | · | 2% | · | ·
CCc1ccccc1NC(=S)N(CCN1CCOCC1)C1CCN(C(C)=O)CC1 | -11% | 0% | 6% | · | ?
